Measured values published in PubChem BioAssay (EPA / NIEHS).
Activity calls are given as the source filed them. Rule for the calls: active = hit-call score of the fitted dose curve at least 0.9, where 1 is the maximum; inactive = score below 0.9.

How the values were obtained:
[1] = test system: Brachyury (BRA) Protein Expression, Deisenroth Lab, TBXT (gene 6862); assay: CCTE_Deisenroth_DEVTOX-GLR_legacy_Bra: (Legacy) CCTE's DevTox GLR-Endo Assay Evaluation of Brachyury (BRA) Protein Expression, Deisenroth Lab (AID 2284329)
Method in brief: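 RUES2-GLR human pluripotent cells differentiated 48 h with two 24-h-interval chemical exposures (1 nM - 200 uM, 10 points); fixed, nuclear-stained, imaged. Bra+ cell percentage (intensity 5x BMAD above pluripotent control median) fitted relative to 0.2% DMSO.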

[2] = CCTE_Deisenroth_DEVTOX-GLR_legacy_CellCount: (Legacy) Viability Assessment in CCTE's DevTox GLR-Endo Assay, Deisenroth Lab (AID 2284331); conditions: actives raise or lower the signal
Method in brief: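 Viability is taken from imaged nuclei counts in fixed RUES2-GLR cultures after 48 h of differentiation under two 24 h-spaced chemical exposures, 10 concentrations from 1 nM to 200 uM, gain or loss versus DMSO baseline.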

[3] = test system: SRY-box transcription factor 17 (SOX17) Protein Expression, Deisenroth Lab, SOX17 (gene 64321); assay: CCTE_Deisenroth_DEVTOX-GLR_legacy_Sox17: (Legacy) CCTE's DevTox GLR-Endo Assay Evaluation of SRY-box transcription factor 17 (SOX17) Protein Expression, Deisenroth Lab (AID 2284341); conditions: actives raise or lower the signal
Method in brief: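 Endoderm-differentiation readout in RUES2-GLR human pluripotent cells at 48 h, concentrations spanning 1 nM - 200 uM. Sox17-positive cells divided by total cell count; gain or loss relative to DMSO solvent control, n=4 experimental replicates.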

[4] = test system: SRY-box transcription factor 2 (SOX2) Protein Expression, Deisenroth Lab, SOX2 (gene 6657); assay: CCTE_Deisenroth_DEVTOX-GLR_legacy_Sox2: (Legacy) CCTE's DevTox GLR-Endo Assay Evaluation of SRY-box transcription factor 2 (SOX2) Protein Expression, Deisenroth Lab (AID 2284346)
Method in brief: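 RUES2-GLR human pluripotent cells seeded 24 h, then differentiated 48 h in defined media with two chemical doses 24 h apart (10-point, 1 nM–200 uM). Fixed, nuclear-stained, imaged; % Sox2+ cells (>5x BMAD over endoderm control median), DMSO-subtracted, fitted upward.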

Measured: outcome

NC(=O)c1ccc(-c2nc(-c3ccc4c(c3)OCO4)c(-c3ccccn3)[nH]2)cc1
inactive: all assays above
